Shown are actives, neighbours in structure and some others; about 1.1% of the full set was active somewhere.
RPL19A TOR yeast: yeast TOR pathway RPL19A-GFP modulation. percent response vs DMSO, % at 10 µM. S. cerevisiae RPL19A-GFP strain, flow cytometry, 3 h; active compounds read low. 330,000 compounds, 0.3% hits;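 active means percent response vs DMSO below 50%; inconclusive means fewer than 70 events counted for the yeast strain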;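 further: median channel GFP fluorescence of the barcoded RPL19A-GFP strain; ratio of sample median GFP to plate DMSO average so 100% = DMSO; lower means less RPL19A-GFP as with rapamycin TOR inhibition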
AGP1 TOR yeast: alters AGP1-GFP fluorescence in TOR pathway yeast screen; S. cerevisiae AGP1-GFP multiplex flow cytometry, 3 h; GFP as percent of DMSO wells; GFP response vs DMSO, % at 10 µM; 320,000 compounds, 0.02% hits; AID 2066;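 active means GFP response relative to DMSO above a set limit, near screen average plus 3 SD, cut at about 150% in these data; inconclusive means fewer than 70 cells counted for the yeast strain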;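 further: median GFP channel fluorescence of the gated AGP1 strain per well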
CIT2 TOR yeast: modulators of TOR pathway CIT2-GFP in S. cerevisiae; S. cerevisiae CIT2-GFP strain, flow cytometry, 3 h; 100 means same as DMSO wells; GFP response vs DMSO, % at 10 µM; 320,000 compounds, 0.065% hits; AID 2029;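 active means GFP response relative to DMSO above a set limit, near the screen mean plus 3 SD, cut at about 150% in these data; inconclusive means Fewer than 70 cells measured for a yeast strain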;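 further: ratio of well median GFP fluorescence to mean of DMSO wells on the plate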
VLA-4 inh: inhibition in a human VLA-4 binding assay | P13612 | VLA-4 expressing cells, ligand binding flow cytometry | inhibition, % (about 7 µM as worked out from the volumes in the protocol) | 330,000 compounds, 0.2% hits | AID 2557; in the data active means inhibition above about 50%
LAP4 TOR yeast: modulators of TOR pathway LAP4-GFP in S. cerevisiae; 320,000 compounds, 0.34% hits; GFP response vs DMSO, % at 10 µM; AID 2023; S. cerevisiae LAP4-GFP multiplex, flow cytometry GFP, 3 h; median GFP as percent of DMSO wells;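 active means GFP response vs DMSO above a set limit, about the screen mean plus 3 SD, cut at about 150% in these data; inconclusive means under 70 cell events counted for the yeast strain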
MEP2-GFP yeast: alters MEP2-GFP fluorescence in TOR pathway yeast screen. S. cerevisiae MEP2-GFP strain, flow cytometry GFP, 3 h; 100% = DMSO control level. AID 2016. 330,000 compounds, 0.51% hits. GFP response vs DMSO, % at 10 µM;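 active means GFP response versus DMSO above a set limit, roughly screen mean plus 3 SD, cut at about 180% in these data; inconclusive means fewer than 70 cells counted for a yeast strain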;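 further: median GFP fluorescence of the barcode-gated MEP2-GFP cells per well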
VLA-4 allo CP: human VLA-4 allosteric modulation in cherry picked compounds | shares compounds with VLA-4 inh | U937 cells, HUTS-21 LIBS mAb binding, flow cytometry; LDV ligand present at threefold Kd | inhibition, % at 6.7 µM | 1,300 compounds, 2% hits | AID 2813; in the data active means inhibition above about 40%;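 further: 0% = ligand without compound and 100% = no ligand background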
Numbers without * were called inactive; [ ] = remark or other dose.

Screening COc1ccc(CCN)cc1OC returned RPL19A TOR yeast 97, AGP1 TOR yeast 98, CIT2 TOR yeast 97, VLA-4 inh -7, LAP4 TOR yeast 101 and MEP2-GFP yeast 98.
Cc1ccc(-c2cc(-c3ccccc3)cc(-c3ccccc3)[n+]2-c2ccccc2)cc1 was read as RPL19A TOR yeast 100, AGP1 TOR yeast 106, CIT2 TOR yeast 99, VLA-4 inh -1, LAP4 TOR yeast 94 and MEP2-GFP yeast 105.
For COC(=O)[C@@H]1[C@@H](C(=O)OC)C2(c3ccccc3-c3ccccc32)N(c2ccc(Cl)cc2)N1C#N the results were RPL19A TOR yeast 97, AGP1 TOR yeast 97, CIT2 TOR yeast 97, VLA-4 inh 58*, LAP4 TOR yeast 94, MEP2-GFP yeast 101 and VLA-4 allo CP 38.
`C[N+]1(C)C2CCC1CC(OC(=O)c1ccccc1)C2` (stereo not given) gave RPL19A TOR yeast 101, AGP1 TOR yeast 105, CIT2 TOR yeast 100, VLA-4 inh 4, LAP4 TOR yeast 108, MEP2-GFP yeast 104 and VLA-4 allo CP -3.
COC(=O)C[C@]1(C(=O)OC)CN(C#N)N(c2ccc(Cl)cc2)C12c1ccccc1-c1ccccc12 was read as RPL19A TOR yeast 92, AGP1 TOR yeast 93, CIT2 TOR yeast 97, VLA-4 inh 57*, LAP4 TOR yeast 94, MEP2-GFP yeast 99 and VLA-4 allo CP 32.
COC(=O)C1=C(c2ccccc2OCc2ccccc2)C[C@@H]2CC[C@H]1N2C(=O)NC1CCN(Cc2ccccc2)CC1 was read as RPL19A TOR yeast 95, AGP1 TOR yeast 98, CIT2 TOR yeast 98, VLA-4 inh 6, LAP4 TOR yeast 96 and MEP2-GFP yeast 94.
O=C(N/N=C1/CN2CCC1CC2)c1cc2ccccc2cc1O was read as RPL19A TOR yeast 94, AGP1 TOR yeast 94, CIT2 TOR yeast 92, VLA-4 inh 22, LAP4 TOR yeast 96 and MEP2-GFP yeast 97.
For N#C/C=C/C#N the results were RPL19A TOR yeast 99, AGP1 TOR yeast 100, CIT2 TOR yeast 107, VLA-4 inh 4, LAP4 TOR yeast 98 and MEP2-GFP yeast 102.
Cc1cc(OCC(=O)NCc2ccncc2)c2c3c(c(=O)oc2c1)CCC3 was read as RPL19A TOR yeast 97, AGP1 TOR yeast 102, CIT2 TOR yeast 99, VLA-4 inh 12, LAP4 TOR yeast 95 and MEP2-GFP yeast 97.
For COc1ccc(OC)c(CNCCc2ccc(OC)c(OC)c2)c1 the results were RPL19A TOR yeast 106, AGP1 TOR yeast 98, CIT2 TOR yeast 101, VLA-4 inh 3, LAP4 TOR yeast 96 and MEP2-GFP yeast 104.
Screening COc1ccc(C(=O)OC2C[C@H]3CC[C@H](C2)N3C)cc1OC (stereo not given in full) returned RPL19A TOR yeast 97, AGP1 TOR yeast 89, CIT2 TOR yeast 86, VLA-4 inh 11, LAP4 TOR yeast 95, MEP2-GFP yeast 94 and VLA-4 allo CP -6.
For CCCCOP(=O)(CN1CCOCC1)OCCCC the results were RPL19A TOR yeast 96, AGP1 TOR yeast 99, CIT2 TOR yeast 101, VLA-4 inh 91*, LAP4 TOR yeast 98, MEP2-GFP yeast 101 and VLA-4 allo CP -4.
CN1C2CCC1CC(OC(=O)c1ccc(Cl)cc1)(C(=O)O)C2 (stereo not given) was read as RPL19A TOR yeast 93, AGP1 TOR yeast 90, CIT2 TOR yeast 94, VLA-4 inh 0, LAP4 TOR yeast 84, MEP2-GFP yeast 103 and VLA-4 allo CP -12.
`CCOc1ccc(C(=O)OC2CC3CCC(C2)N3C)cc1` (stereo not given) gave RPL19A TOR yeast 103, AGP1 TOR yeast 104, CIT2 TOR yeast 99, VLA-4 inh -6, LAP4 TOR yeast 96, MEP2-GFP yeast 101 and VLA-4 allo CP 3.
`COC(=O)C1C(OC(=O)c2ccccc2)CC2CCC1N2C` (stereo not given) gave RPL19A TOR yeast 99, AGP1 TOR yeast 96, CIT2 TOR yeast 96, VLA-4 inh 3, LAP4 TOR yeast 105, MEP2-GFP yeast 97 and VLA-4 allo CP -5.
Screening COc1ccc(C2=NCC(=O)N(CC(=O)NCc3ccco3)c3sc4c(c32)CCCC4)cc1 returned RPL19A TOR yeast 96, AGP1 TOR yeast 96, CIT2 TOR yeast 94, VLA-4 inh -20, LAP4 TOR yeast 92 and MEP2-GFP yeast 98.
NCCc1ccc(OCc2ccccc2)c(OCc2ccccc2)c1 was read as RPL19A TOR yeast 96, AGP1 TOR yeast 105, CIT2 TOR yeast 84, VLA-4 inh 74*, LAP4 TOR yeast 113, MEP2-GFP yeast 106 and VLA-4 allo CP 29.
CN1C2CCC1CC(OC(=O)c1ccc(Cl)cc1)C2 (stereo not given) was read as RPL19A TOR yeast 102, AGP1 TOR yeast 107, CIT2 TOR yeast 110, VLA-4 inh 11, LAP4 TOR yeast 102, MEP2-GFP yeast 110 and VLA-4 allo CP -1.
CCC(=NCc1cccnc1)c1c(O)n(-c2ccc(Cl)cc2)c(=O)[nH]c1=O was read as RPL19A TOR yeast 103, AGP1 TOR yeast 112, CIT2 TOR yeast 102, VLA-4 inh 17, LAP4 TOR yeast 113 and MEP2-GFP yeast 99.
`O=C1CN=C(c2ccc(Br)cc2)c2c(sc3c2CCCC3)N1CCN1CCCCC1` gave RPL19A TOR yeast 101, AGP1 TOR yeast 102, CIT2 TOR yeast 95, VLA-4 inh 55*, LAP4 TOR yeast 103, MEP2-GFP yeast 105 and VLA-4 allo CP 12.
`COC(=O)C1=C(c2ccc(F)cc2F)C[C@@H]2CC[C@H]1N2C(=O)NCCOc1ccccc1` gave RPL19A TOR yeast 93, AGP1 TOR yeast 97, CIT2 TOR yeast 99, VLA-4 inh -489, LAP4 TOR yeast 99 and MEP2-GFP yeast 94.
Screening Cc1cc(OCC(=O)NCc2ccc(S(N)(=O)=O)cc2)c2c3c(c(=O)oc2c1)CCC3 returned RPL19A TOR yeast 101, AGP1 TOR yeast 101, CIT2 TOR yeast 103, VLA-4 inh 53*, LAP4 TOR yeast 98, MEP2-GFP yeast 102 and VLA-4 allo CP -7.
Screening Cc1ccc(-c2cc(-c3ccc(C)cc3)[n+](-c3ccccc3)c(-c3ccc(C)cc3)c2)cc1 returned RPL19A TOR yeast 40*[may fluoresce violet], AGP1 TOR yeast inconclusive, CIT2 TOR yeast inconclusive, VLA-4 inh 54*, LAP4 TOR yeast 65, MEP2-GFP yeast 255*[may fluoresce violet] and VLA-4 allo CP 3.
For COC(=O)C1=C(c2ccc(F)cc2OCc2ccccc2)C[C@@H]2CC[C@H]1N2C(=O)NCc1ccc2c(c1)OCO2 the results were RPL19A TOR yeast 93, AGP1 TOR yeast 90, CIT2 TOR yeast 85, VLA-4 inh 16, LAP4 TOR yeast 97 and MEP2-GFP yeast 92.
Screening COC(=O)C1=C(c2ccc(C(C)=O)cc2)C[C@@H]2CC[C@H]1N2C returned RPL19A TOR yeast 92, AGP1 TOR yeast 97, CIT2 TOR yeast 98, VLA-4 inh 0, LAP4 TOR yeast 100 and MEP2-GFP yeast 93.
Screening Cc1nn(Cc2ccccc2)c(C)c1C(=O)O returned RPL19A TOR yeast 82, AGP1 TOR yeast 74, CIT2 TOR yeast 89, VLA-4 inh -1, LAP4 TOR yeast 80 and MEP2-GFP yeast 87.

Bioassay records (PubChem)
